Hits are enriched below; roughly 7.4% of the tested compounds scored in any of these assays.
SMN2 splice enh – increases expression of the SMN2 splice variant | HEK293 SMN2-luciferase splicing reporter, luminescence, 30-36 h | Potency, µM (top dose mostly 46.1 µM), usual class: activators | 210,000 tested, 2.8% active | AID 1458; also: nearly all actives have a fitted effect of over 55% in size
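HEK293 cells carry an SMN2 minigene-luciferase reporter in which exon 7 inclusion puts luciferase in frame. Cells were seeded at 2000 cells/well, attached for 10-12 hours, then exposed to compounds for 30-36 hours at 37C before ONE-Glo luminescence.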
NPC1 prom act – activators of NPC1 promoter; Huh7 NPC1 promoter luciferase reporter, 24 h; Potency, µM (titrated, usually from 9.22 µM), actives largely listed as activators; 320,000 tested, 2.4% active; AID 485313; also: nearly all actives have a fitted effect of over 60% in size
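Quantitative HTS used a cell-based reporter: Huh7 cells stably bearing the NPC1 promoter upstream of luciferase were treated with compounds for 24 h, and promoter activation was read as luminescence.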
FLuc modulator – inhibits or activates purified firefly luciferase, miR-21 counter-screen; Potency, µM (highest dose often 57.5 µM), actives largely listed as inhibitors; P08659; AID 588342; purified FLuc, Km substrates, luminescence inhibition; 360,000 tested, 6.9% active; also: nearly all actives have a fitted effect of over 55% in size
Target sequence (P08659 whole entry, looked up): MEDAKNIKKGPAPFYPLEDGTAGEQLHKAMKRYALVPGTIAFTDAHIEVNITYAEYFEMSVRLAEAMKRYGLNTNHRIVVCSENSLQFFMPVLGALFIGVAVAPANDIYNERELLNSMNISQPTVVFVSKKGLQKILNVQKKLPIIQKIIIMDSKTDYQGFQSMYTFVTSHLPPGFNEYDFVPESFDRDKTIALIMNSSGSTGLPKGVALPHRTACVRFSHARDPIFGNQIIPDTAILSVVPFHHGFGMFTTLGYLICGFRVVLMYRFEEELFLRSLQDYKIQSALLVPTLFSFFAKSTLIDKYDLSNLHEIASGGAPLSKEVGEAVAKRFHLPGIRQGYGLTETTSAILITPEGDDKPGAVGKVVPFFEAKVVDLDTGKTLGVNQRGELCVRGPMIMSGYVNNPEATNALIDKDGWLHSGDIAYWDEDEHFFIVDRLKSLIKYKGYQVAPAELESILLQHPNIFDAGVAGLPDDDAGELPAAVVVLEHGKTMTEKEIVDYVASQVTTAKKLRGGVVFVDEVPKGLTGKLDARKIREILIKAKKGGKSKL
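Purified P. pyralis luciferase (10nM final) with 10uM D-luciferin and 10uM ATP (Km levels) in 50mM Tris acetate pH 7.5, 10mM Mg acetate, 0.01% Tween-20, 0.05% BSA; qHTS 6-point titration, ~60 µM downward; luminescence read.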
Rab9 promoter act – activates the Rab9 promoter; Potency, µM (series often up to 9.22 µM), most hits filed as activators; Huh7 Rab9 promoter-luciferase reporter, luminescence, 24 h; 320,000 tested, 2.8% active; also: nearly all actives have a fitted effect of over 60% in size
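Rab9 promoter-driven luciferase in stably transfected Huh7 cells; 1500 cells/well rested 2 h, exposed to compound in DMSO for 24 h at 37 °C, 5% CO2. Luminescence read 10 min after adding luciferase reagent at ambient temperature.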
ELG1 genotox – genotoxicity induction in ELG1-luciferase HEK293T cells; 330,000 tested, 1.3% active; Potency, µM (titrated, usually from 46 µM), hits mostly activators; AID 504466; HEK293T ELG1-luciferase reporter, luminescence, 16 h; also: nearly all actives have a fitted effect of over 60% in size
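DMSO vehicle served as control against compound-treated ELG1-luciferase HEK293T cells; exposure lasted 16 hr at 37 °C and 5% CO2, followed by ONE-Glo luminescence detection after 30 min.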
Hits are given with their value; – = inactive; ? = inconclusive; · = not tested or not shown; [ ] = dose if it differs, or a comment. Calls follow the shape of the dose curve; as a rule, active = well fitted curve in the direction sought with a large enough effect; inconclusive = small, poorly fitted or top-dose-only effect, or another doubt; inactive = no such curve, though single readings can be large; an effect the other way counts as inactive or inconclusive.

SMILES | SMN2 splice enh | NPC1 prom act | FLuc modulator | Rab9 promoter act | ELG1 genotox
Cc1cccc(-c2cc3nc4c(c(N5CCCC(O)C5)n3n2)CCC4)c1 (stereo not drawn) | – | – | – | – | –
COc1ccc(CCN2CCCC(CN(C)C(=O)c3ccoc3)C2)cc1 (stereo not drawn) | · | 2.5µM | 15µM | 2.2µM | 16µM
CCn1nnnc1SCC(=O)Nc1nc(C)c(C)s1 | ? | – | – | – | –
COc1ccc(-c2nnc(N(C)C(=O)c3ccno3)s2)cc1 | 11µM | ? | 11µM | 3.2µM | ?
O=C(Nc1cccc2ccccc12)c1ccccc1Cl | · | – | – | – | –
CNC(=O)Nc1ccc(Cl)cc1 | – | – | ? | – | –
Cc1nc2sc(C(N)=O)c(N)c2c(C)c1CC(=O)c1ccccc1 | – | 3.5µM | 17µM | 2.8µM | –
Cc1nc2cc(-c3ccc(F)cc3)[nH]n2c(=O)c1C | · | 2µM | 8.49µM | ? | 16.4µM
CCOc1ccc(-c2nnc(SCC(=O)Nc3ccccc3C(F)(F)F)o2)cc1 | · | · | – | · | ·
CNc1ccccc(C(=O)/C=C/c2ccccc2OC)c1=O | – | – | 21.3µM | – | –
Cc1ccc(NC(=O)c2cc3ccccc3o2)nc1 | · | 4µM | 1.9µM | 3.2µM | 0.73µM
NC(=O)c1ccccc1NC(=O)Nc1ccc(F)c(Cl)c1 | – | – | 9.53µM | – | –
COc1ccccc1N1CCN(S(=O)(=O)CCNC(=O)COc2ccc(C(C)C)cc2)CC1 | · | · | 24µM | · | ·
O=C(Nc1ccccc1Cl)c1ccc(Cl)cc1Cl | – | – | 13.5µM | – | –
NC(=O)C/C=C\CC(N)=O | –[9.22 µM] | · | · | · | ·
COc1ccccc1CNC(=O)CCc1c(C)nc2c(c(C)nn2-c2ccc(C)c(C)c2)c1C | – | · | – | · | ·
O=C(Nc1ccc(N2CCCC2)c(Cl)c1)c1ccco1 | 6.3µM | 1.4µM | 4.8µM | 0.5µM | ?
Cc1ccc(F)cc1NC(=O)CCc1c(C)nn(-c2ccc(N3CCCC3)nn2)c1C | · | · | – | · | ·
O=[N+]([O-])c1ccc(C(c2sc3nc(-c4ccco4)nn3c2O)N2CCN(c3cccc(Cl)c3)CC2)cc1 (stereo not drawn) | · | · | 19µM | · | ·
CCOc1ccc(/C=C/C2=Cc3c(sc(NC(=O)CSc4n[nH]c(N)n4)c3C#N)C(C)(C)C2)cc1 | – | – | 9.5µM | – | –
O=S(=O)(c1ccc(Cl)c(NC(=S)N/N=C/c2ccc(O)cc2)c1)N1CCOCC1 | – | – | 17µM | – | –
COc1ccc(-n2nc(C(=O)NCC(=O)N3CCCC3)c3ccccc3c2=O)cc1 | · | – | 12µM | – | –
CC(C)Oc1ccc(S(=O)(=O)N2CCOCC2)cc1NC(=O)C1=COCCO1 | · | – | – | – | –
CCOC(=O)Cc1csc(NC(=O)c2ccc(Br)cc2)n1 | · | – | 21.3µM | – | –
Cc1ccc2c(COC(=O)c3cnc(C)cn3)cc(=O)oc2c1 | – | – | ? | – | –
SMILES | SMN2 splice enh | NPC1 prom act | FLuc modulator | Rab9 promoter act | ELG1 genotox
CCOC(=O)CNC(=O)CSc1nc(-c2ccc(OC)cc2)ns1 | – | – | 12µM | – | –
CCCCOc1ccc(C2c3c(-c4ccccc4O)n[nH]c3C(=O)N2Cc2ccncc2)cc1OC (stereo not drawn) | – | · | – | · | ·
O=[N+]([O-])c1ccccc1OCc1nc(-c2cccs2)no1 | 13µM | 2.5µM | 6.7µM | 2.5µM | ?
CCN(CC)c1ccc(C(=O)Nc2ccccc2)cc1[N+](=O)[O-] | 11µM | ? | 12µM | ? | –
O=C(CSc1nc2c(oc3ccccc32)c(=O)[nH]1)Nc1cccc(Cl)c1 | 20µM | · | 1.2µM | · | ·
CC(=O)Nc1ccc(S(=O)(=O)N2CCN(C(=O)c3ncoc3-c3cccc(F)c3)CC2)cc1 | · | – | – | – | –
CCc1ccc(/C=C2\SC(=S)N(CCC(=O)Nc3cc(C)on3)C2=O)cc1 | · | – | 17µM | – | –
O=C(Nc1ccc(-c2nc3cccnc3s2)cc1)c1cccnc1Cl | · | 0.32µM | 1.7µM | 0.79µM | 0.82µM
COc1cccc(-n2c(=O)c3c(C)c(C)sc3n(CC(=O)Nc3ccccc3OC)c2=O)c1 | – | · | – | · | ·
CCc1ccc(NC(=O)CC2C(=O)N(c3ccccc3)C(=O)N2C(C)C)cc1 (stereo not drawn) | · | · | – | · | ·
CCc1ccc([C@@H]2CC=C(C(=O)O)[C@H](c3ccc(F)cc3)N2S(=O)(=O)c2ccc(C)cc2)cc1 | · | – | – | – | –
Cc1ccc(C)c(S(=O)(=O)NCc2ccc(C(=O)NCc3ccccn3)cc2)c1 | – | – | – | – | –
CCn1c(SCc2ccc(C(=O)Nc3nccs3)cc2)nnc1-c1ccc(NC(C)=O)cc1 | – | – | 10.7µM | – | –
CC(C)Sc1nnc(NC(=O)c2ccc3c(c2)OCO3)s1 | · | 2.2µM | 5.4µM | 1.4µM | ?
O=C(NNC(=O)c1ccc2c(=O)n3c(nc2c1)CCC3)c1ccc(F)cc1 | · | – | – | – | –
Cc1ccc(SCC(=O)NNC(=O)c2cncc(Br)c2)cc1 | · | · | · | · | –
CCCCCCN1CC(O)=C(c2nc3ccccc3[nH]2)C1=N | · | – | – | – | –
COc1ccc(/C=N/Nc2nnc(-c3ncc[nH]3)c3ccccc23)cc1 | – | 2.82µM | 0.338µM | ? | –
CNC(=O)c1sc(-c2ccccn2)nc1C | – | – | – | – | –
COc1ccc(C(=O)NCC(=O)OCC(=O)Nc2cc([N+](=O)[O-])ccc2F)cc1 | – | – | 24µM | – | –
CC(C)C(=O)Nc1ccc2nn(-c3ccc(F)cc3)nc2c1 | · | 0.11µM | 0.85µM | 0.089µM | ?
O=C(Nc1ccccc1)N1CC2(CCN(C(=O)c3cc(C(F)(F)F)cc(C(F)(F)F)c3)CC2)C1 | – | · | · | · | ·
CCn1c(SCC(=O)c2ccc(Cl)cc2)nnc1C(C)C | – | ? | 19µM | ? | ?
CCOC(=O)c1c(Cc2ccccc2)c[nH]c1C | – | – | ? | – | ?
CCC(=O)Nc1nc(-c2ccc3c(c2)OCCO3)cs1 | 2.5µM | 0.5µM | 6µM | 3.2µM | 2.1µM
SMILES | SMN2 splice enh | NPC1 prom act | FLuc modulator | Rab9 promoter act | ELG1 genotox
Cc1oc2ccc(O)c(CN3CCCCCC3)c2c1C(=O)Nc1cccc(C(F)(F)F)c1 | – | · | – | · | ·
Clc1ccc(OCc2nc3ccccc3n2Cc2ccccc2)c(Cl)c1 | – | · | 6µM | · | ·
COc1ccc(N)c2c1C(=O)c1ccccc1C2=O | ? | – | 23.9µM | ? | ?
Cc1cc(F)ccc1NC(=O)C1CCCN(C(=O)c2cnn(-c3ccccc3)c2-n2cccc2)C1 (stereo not drawn) | – | · | – | · | ·
O=C(CSc1nnc(NC(=O)c2ccc(F)cc2)s1)NC1CC1 | · | 2.51µM | 5.36µM | ? | ?
CCOC(=O)Cc1csc(NC(=O)c2ccc(C)o2)n1 | – | – | – | – | ?
COc1ccccc1-n1cc(C(=O)NCC(=O)N2CCN(c3ccccc3)CC2)c2ccccc2c1=O | ? | – | 0.757µM | ? | –
COc1ccc(/C=C/C(=O)Nc2cccc(F)c2)cc1 | 4µM | · | 0.85µM | · | ·
O=C(NCCCN1CCN(c2cccc(Cl)c2)CC1)Nc1ccccc1C(F)(F)F | – | · | – | · | ·
